# In PubChem BioAssay (NCI):
# Compounds without any hit were thinned out: in the full panel of roughly 83,000, 20% have a hit.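 The test compound was applied at a single concentration to cells in 96-well plates for 48 hours, and percent growth was recorded.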 A number with no mark means an inactive call. Calls of active or inactive are those of the source. How the source made its calls: active means growth percent below 10; inactive means the rest.
# Legend:
# Assay in all cases: NCI-60 one-dose screen, 48 h (100 = growth as untreated, 0 = no growth, -100 = all killed)
# Conditions in all cases: 10 µM unless noted
# HCT-15 colon = tested on: HCT-15 colon
# HT29 colon = tested on: HT29 colon
# SNB-75 CNS = tested on: SNB-75 CNS
# SNB-19 CNS = tested on: SNB-19 CNS
# U251 CNS = tested on: U251 CNS
# PC-3 prostate = tested on: PC-3 prostate
# SK-MEL-5 melanoma = tested on: SK-MEL-5 melanoma
# UACC-62 melanoma = tested on: UACC-62 melanoma
# LOX IMVI melanoma = tested on: LOX IMVI melanoma
# SK-MEL-28 melanoma = tested on: SK-MEL-28 melanoma
# SK-MEL-2 melanoma = tested on: SK-MEL-2 melanoma
# EKVX NSCLC = tested on: EKVX NSCLC
# SN12C renal = tested on: SN12C renal
# UO-31 renal = tested on: UO-31 renal
# TK-10 renal = tested on: TK-10 renal
# ACHN renal = tested on: ACHN renal
# CAKI-1 renal = tested on: CAKI-1 renal
# A498 renal = tested on: A498 renal
# CCRF-CEM leukemia = tested on: CCRF-CEM leukemia
# MOLT-4 leukemia = tested on: MOLT-4 leukemia
Compound,growth (HCT-15 colon),growth (HT29 colon),growth (SNB-75 CNS),growth (SNB-19 CNS),growth (U251 CNS),growth (PC-3 prostate),growth (SK-MEL-5 melanoma),growth (UACC-62 melanoma),growth (LOX IMVI melanoma),growth (SK-MEL-28 melanoma),growth (SK-MEL-2 melanoma),growth (EKVX NSCLC),growth (SN12C renal),growth (UO-31 renal),growth (TK-10 renal),growth (ACHN renal),growth (CAKI-1 renal),growth (A498 renal),growth (CCRF-CEM leukemia),growth (MOLT-4 leukemia)
Cc1ccc(C(c2c(O)c3cc(Br)ccc3[nH]c2=O)c2c(O)c3cc(Br)ccc3[nH]c2=O)cc1,79.1%,97.5%,83.7%,93%,83.7%,75.5%,73.3%,63.2%,84.1%,89.6%,90.2%,71.2%,94.5%,59.5%,106%,73.5%,76.5%,79.6%,80.3%,66.6%
O=C(/C=C\c1ccc(OCCCCCC[P+](c2ccccc2)(c2ccccc2)c2ccccc2)cc1)c1ccc2c(c1)OCCO2,22%,-17.5% (active),-40.4% (active),16.2%,-58.5% (active),6.58% (active),-98.3% (active),-18.1% (active),-68.2% (active),-0.666% (active),-42.9% (active),23.9%,2.08% (active),4.82% (active),-9.1% (active),5.03% (active),2.91% (active),-30% (active),–,-20.6% (active)
FC(F)(F)c1cccc(Oc2ccc(Nc3ncnc4ccc(OCCCN5CCOCC5)cc34)cc2Cl)c1,-40.4% (active),5% (active),75.2%,61.1%,40.3%,49.1%,59.2%,76.1%,-36% (active),21.3%,82.7%,32.7%,39.6%,21.6%,46%,23.9%,35.6%,63.1%,-16.4% (active),34.3%
O=C(Nc1ccc(F)cc1)c1c(NC(=O)C(F)(F)F)sc2c1CCCCC2,11.5%,5.86% (active),-23% (active),13.3%,6.02% (active),3.29% (active),-55.6% (active),3.56% (active),15%,12.2%,-26.8% (active),-2.06% (active),2.15% (active),-0.296% (active),15.5%,1.59% (active),-19.1% (active),-57% (active),–,3.21% (active)
O=C1c2cccnc2C(=O)c2nc3cc(N4CCN(C5CC5)CC4)ccc3nc21,-58.8% (active),-21.3% (active),-64.7% (active),-81.5% (active),-32.6% (active),11.6%,-98.1% (active),-98.5% (active),-46.5% (active),-76.9% (active),-16.3% (active),27.4%,-94.7% (active),-100% (active),0.122% (active),-35.1% (active),-5.27% (active),-88.1% (active),26.2%,26.2%
CS(=O)(=O)Nc1cc(-c2ccc3ncnc(Nc4ccc5[nH]ncc5c4)c3c2)cnc1Cl,79.4%,80.9%,15.5%,68.7%,64.9%,76.8%,81%,58.9%,66.2%,50.8%,63.1%,62.3%,67.8%,64.1%,65.6%,83.8%,51.9%,24.5%,–,75.3%
Brc1ccc(C2CC(c3cccc(Nc4ccncc4)c3)=NN2c2ccccc2)cc1 (stereo unspecified),13.5%,4.59% (active),79.6%,94.3%,32.1%,52.4%,82.2%,98.6%,53.4%,73.3%,102%,95.7%,81.2%,74.6%,94.4%,91.3%,81.1%,80.2%,63.2%,47.3%
COc1cc(/C=C/C(=O)c2c(C)oc3nc[nH]c(=O)c23)ccc1O,98.1%,108%,84.4%,97.3%,103%,103%,101%,96.5%,97.7%,101%,109%,97.9%,97.2%,84.3%,135%,101%,87.1%,94.8%,–,104%
CC(=O)N1N=C(c2cccc(Nc3ccncc3)c2)CC1c1ccc2c(c1)OCO2 (stereo unspecified),81.2%,32.7%,80.2%,94.8%,82.8%,79%,81.6%,91.9%,81.7%,93.8%,99.9%,63%,81%,84.5%,98.1%,101%,81.8%,70.7%,81.2%,77.7%
COc1cccc2c1C(=O)c1c(O)c3c(c(O)c1C2=O)C[C@@](O)(C(=O)CO)C[C@@H]3O[C@H]1C[C@H](N)[C@@H](O)[C@H](C)O1,40.5%,-14.8% (active),-66.2% (active),10%,3.07% (active),-0.191% (active),-83.1% (active),-64.4% (active),0.955% (active),-34.7% (active),-72.9% (active),3.85% (active),10%,11.8%,6.82% (active),-36.9% (active),25.1%,-67.3% (active),-20.5% (active),-0.0958% (active)
COc1cc(NCCCN(CC(C)C)C2CCCC2)c2ncccc2c1,63.6%,71.8%,71%,84.6%,76.6%,59.4%,72.2%,73.6%,58.7%,71.2%,100%,89.9%,61.9%,51%,93.6%,41.7%,76%,37.1%,54.1%,71%
O=C(Nc1nc2ccc(C(=O)N3CCN(c4ccc(Cl)c(Cl)c4)CC3)cc2s1)c1ccc(NCCc2ccccc2)c([N+](=O)[O-])c1,98.3%,100%,98.1%,100%,102%,92.4%,87.9%,78.1%,98.3%,105%,104%,95.3%,93.3%,60.7%,113%,101%,87%,79.4%,93.6%,95.7%
Cc1cccc(Oc2ccc(Nc3ncnc4ccc(NC(=O)CN(C)C)cc34)cc2Cl)c1,-40.9% (active),3.23% (active),66.4%,59.9%,28.1%,40.7%,39.9%,102%,-78.1% (active),48.1%,84.2%,31.6%,36.7%,23.3%,36%,16.8%,40.8%,58.7%,47.7%,25.9%
COc1ccc(C(O)c2cc3c(N)c(C(=O)Nc4ccccc4)sc3nc2C)cc1 (stereo unspecified),9.94% (active),-22% (active),-7.27% (active),24.6%,5.4% (active),17.4%,-31.9% (active),19.6%,34.6%,68.1%,9.47% (active),26%,21.5%,19.1%,44.2%,25.7%,15.1%,-20.8% (active),4.7% (active),11.4%
Cn1c(COC(=O)NCCc2ccccn2)nc2c(N3CCOCC3)nc(Cl)nc21,-42.2% (active),0.156% (active),14.5%,60.6%,9.11% (active),18.4%,3.6% (active),11.1%,-83.7% (active),-90.8% (active),26.7%,14.9%,-41.5% (active),-99.3% (active),-72.2% (active),-100% (active),-78.9% (active),51.9%,-9.98% (active),0.583% (active)
